Source: the supplement of paper PMC13380429
A number with no mark means an inactive call.

Tested on: Vero E6 infected with SARS-CoV-2
Test: inhibition of SARS-CoV-2 cytopathic effect; higher = more antiviral protection, active = above 15
Conditions: 48 h

| SMILES | inhibition of SARS-CoV-2 cytopathic effect (1 nM) | inhibition of SARS-CoV-2 cytopathic effect (8.33 nM) | inhibition of SARS-CoV-2 cytopathic effect (100 nM) | inhibition of SARS-CoV-2 cytopathic effect (833.33 nM) | inhibition of SARS-CoV-2 cytopathic effect (10000 nM) |
| --- | --- | --- | --- | --- | --- |
| CC(C)(C)NC(=O)N[C@H](C(=O)N1C[C@H]2[C@@H]([C@H]1C(=O)NC(CC1CCC1)C(=O)C(N)=O)C2(C)C)C(C)(C)C (stereo not given in full) [Boceprevir] | 0.22% | 1.1% | -0.28% | -1.99% | -0.53% |
| O=c1c(-c2ccc(O)cc2)coc2c([C@@H]3O[C@H](CO)[C@@H](O)[C@H](O)[C@H]3O)c(O)ccc12 [kakonein] | -2.72% | -3.42% | -3.81% | -5.79% | -6.74% |
| N[C@@H](C(=O)O)c1ccc(C(=O)O)c(C(=O)O)c1 (racemic) | 2.59% | 0.287% | 1.6% | -2.93% | -0.293% |
| c1ccc2c(c1)CCCC2C1=NCCN1 (stereo not given) [tetrahydrozoline] | 0.31% | -1.09% | 2.06% | 1.39% | 0.27% |
| O=C1OC(OC(=O)c2cccnc2Nc2cccc(C(F)(F)F)c2)c2ccccc21 (stereo not given) [talniflumate] | 2.12% | -1.23% | -2.09% | 0.94% | 0.53% |
| Cc1nc(C)c(Cl)c(O)c1Cl [clopidol] | -2.81% | -1.24% | 1.07% | 0.96% | 1.78% |
| N#Cc1nn(-c2c(Cl)cc(C(F)(F)F)cc2Cl)c(N)c1[S+]([O-])C(F)(F)F (stereo not given) [fipronil] | 0.34% | 3.14% | 1.21% | 3.8% | 3.66% |
| O=C1NC(=O)c2cc(Nc3ccc(F)cc3)c(Nc3ccc(F)cc3)cc21 | 1.21% | -0.56% | -1.81% | 0.4% | 10.3% |
| CC(C)(C)C(=O)OCOP(=O)(COCCn1cnc2c(N)ncnc21)OCOC(=O)C(C)(C)C [adefovir-dipivoxil] | 2.79% | 1.23% | -0.37% | -2.27% | -3.69% |
| CCc1cncnc1N1CCN(Cc2nc3cc(C(F)(F)F)ccc3[nH]2)CC1 | 1.34% | -0.7% | 1.45% | 8.5% | -4.66% |
| C[C@]12CC[C@H]3[C@@H](CC[C@@]45O[C@@H]4C(O)=C(C#N)C[C@]35C)[C@@H]1CC[C@@H]2O [trilostane] | 1.21% | -0.28% | -1.2% | 0.24% | 2.15% |
| COc1ccccc1CC(=N)N1C[C@@H]2C(=O)CCC(c3ccccc3)(c3ccccc3)[C@@H]2C1 | -0.54% | 2.21% | 1.93% | 3.76% | -2.17% |
| COc1cc2c3cc1Oc1cc(ccc1O)C[C@@H]1c4c(cc(OC)c(O)c4Oc4ccc(cc4)C[C@@H]3N(C)CC2)CC[N+]1(C)C [tubocurarine] | -3.23% | -3.95% | -2.68% | 0.38% | 1.45% |
| Cc1cc(SCc2sc(-c3ccc(C(F)(F)F)c(F)c3)nc2C)ccc1OCC(=O)O | 0.88% | 1.12% | -2.76% | -1.29% | -1.19% |
| COc1ccc2[nH]c([S+]([O-])Cc3ncc(C)c(OC)c3C)nc2c1 (stereo not given) [omeprazole-magnesium] | 3.38% | 2.29% | 3.04% | 6.47% | 6.97% |
| CC(=O)O[C@H]1C(=O)[C@@]2(C)[C@H]([C@H](OC(=O)c3ccccc3)[C@]3(O)C[C@H](OC(=O)[C@H](O)[C@@H](NC(=O)c4ccccc4)c4ccccc4)C(C)=C1C3(C)C)[C@]1(OC(C)=O)CO[C@@H]1C[C@@H]2O [paclitaxel] | -2.42% | -0.27% | -2.39% | -4.55% | -2.64% |
| CC(=O)O[C@@H]1C[C@H]2C(C)(C)C(=O)C=C[C@]2(C)[C@H]2CC[C@@]3(C)[C@H](c4ccoc4)OC(=O)[C@H]4O[C@]43[C@@]21C [gedunin] | -1.35% | -1.68% | -1.07% | 6.09% | 19% (active) |
| CN1CCN(CCc2ccc(Cl)c(Cl)c2)CC1 | 0.05% | 3.18% | -0.38% | 0.92% | -1.14% |
| C[C@@H](Nc1cc(F)cc(F)c1)c1cc(C(=O)N(C)C)cc2c(=O)cc(N3CCOCC3)oc12 | -3.44% | -2.8% | -5.04% | 1.19% | -4.12% |

| SMILES | inhibition of SARS-CoV-2 cytopathic effect (1 nM) | inhibition of SARS-CoV-2 cytopathic effect (8.33 nM) | inhibition of SARS-CoV-2 cytopathic effect (100 nM) | inhibition of SARS-CoV-2 cytopathic effect (833.33 nM) | inhibition of SARS-CoV-2 cytopathic effect (10000 nM) |
| --- | --- | --- | --- | --- | --- |
| C/C(=C\CNc1ncnc2[nH]cnc12)CO [zeatin] | -3.72% | -2.49% | -0.97% | 0.86% | -1.15% |
| O=C(N/N=C/c1ccc(O)c(O)c1)c1cc2ccccc2cc1O [dynasore] | -1.99% | 1.05% | -1.82% | -0.26% | 0.04% |
| O=C(/C=C/c1ccc2ccc(C(F)(F)F)cc2n1)c1ccncc1 | 1.93% | 0% | -3.01% | 0.28% | 5.19% |
| Nc1nc(Nc2ccccc2)nc2c1ncn2[C@@H]1O[C@H](CO)[C@@H](O)[C@H]1O | 2.4% | 4.07% | 1.9% | 1.06% | -2.77% |
| CCCC(=O)Nc1ccc(OCC(O)CNC(C)C)c(C(C)=O)c1 (stereo not given) [acebutolol] | 4.4% | 2.88% | 3.43% | -2.09% | 3.92% |
| CCCC(O)C(CC)CO (stereo not given) [2-ethyl-1,3-hexanediol] | 4.92% | 0.49% | 1.14% | 0.52% | 0.65% |
| O=C1CCc2cc(OCCCCc3nnnn3C3CCCCC3)ccc2N1 [cilostazol] | -1.01% | -0.9% | 1.96% | -0.77% | -0.84% |
| CC(C)Nc1cccnc1N1CCN(C(=O)c2cc3cc(NS(C)(=O)=O)ccc3[nH]2)CC1 [delavirdine] | -1.49% | -0.85% | 1.56% | 1.65% | 2.87% |
| O=[N+]([O-])c1cc2nc(O)c(O)nc2cc1[N+](=O)[O-] | -4.28% | -0.96% | -0.81% | -1.99% | 0.49% |
| CNC[C@H](O)c1cccc(O)c1 [phenylephrine] | 0.59% | 1.75% | -0.82% | 0.14% | -0.09% |
| CC1(C)S[C@@H]2[C@H](NC(=O)C(C(=O)O)c3ccccc3)C(=O)N2[C@H]1C(=O)O (stereo not given in full) [carbenicillin] | 2.76% | 1.83% | 0.55% | 2.42% | 0.1% |
| Cc1oc(-c2ccccc2)nc1CCC(=O)c1ccc(CC2SC(=O)NC2=O)cc1 (stereo not given) [darglitazone] | 2.44% | 3.08% | -5.6% | -5.76% | -1.67% |
| CCOc1cc2ncc(C#N)c(Nc3ccc(F)c(Cl)c3)c2cc1NC(=O)/C=C/CN(C)C [pelitinib] | -2.05% | -5.13% | -7.91% | -5.27% | 2.95% |
| CC1(C)[C@@H](OC(=O)CCC(=O)O)CC[C@]2(C)[C@H]3C(=O)C=C4[C@@H]5C[C@@](C)(C(=O)O)CC[C@]5(C)CC[C@@]4(C)[C@]3(C)CC[C@@H]12 | 0.51% | 0.66% | 1.43% | 1.74% | -1.29% |
| Nc1ccn(C[C@@H](CO)OCP(=O)(O)O)c(=O)n1 [cidofovir] | -0.38% | 0.11% | -1.45% | -1.91% | -2.8% |
| Cc1c[nH]c(=O)n(CCCN2CCN(c3ccccc3OCC(F)(F)F)CC2)c1=O | -2.56% | 0.88% | -3.18% | -1.23% | -1.99% |
| CC[C@H](Nc1ncnc2[nH]cnc12)c1nc2cccc(F)c2c(=O)n1-c1ccccc1 [idelalisib] | -1.64% | 2.2% | 1.98% | 3.57% | -3.36% |
| O=C1CN2Cc3c(ccc(Cl)c3Cl)N=C2N1 [anagrelide] | 0.79% | -0.94% | -1.24% | -0.35% | 0.92% |
| Cc1ccc(Sc2cncc3sc(C(N)=O)cc23)cc1 | -1.26% | -2.96% | -2.49% | -2.02% | 4.33% |
